Test results as given in PubChem BioAssay (NCATS).
Several values for one entry are separate records, joined by “and”; a condition that tells them apart may be missing. Identical values can stand only once. Results filed as inconclusive are left out. Activity calls are given as the source filed them. The call rests on the fitted dose curve; in most records, active means well fitted inhibition curve with a large enough effect; inconclusive means small, poorly fitted or top-dose-only effect; inactive means flat fitted curve, though single readings scatter.

The compounds below were run on W2 (assay: qHTS profiling for inhibitors of Plasmodium falciparum proliferation (AID 504749)). Details: P. falciparum in erythrocytes, SYBR Green DNA, 72 h; series mostly up to 28.7 µM.
How it was run: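 P. falciparum-infected erythrocytes (0.3% parasitemia, 2.5% hematocrit) incubated with compound 72 h at 37 C, 5% CO2. Parasite DNA detected by SYBR Green after lysis, overnight at room temperature; normalised to 0.29 uM artemisinin and DMSO.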
Further: nearly all actives have a fitted effect of over 60% in size.
Potency means the concentration at half of the fitted maximal effect.

Compound | Potency
O=C(Nc1cccc(C(F)(F)F)c1)c1cc(Br)cc(Br)c1O | 6.75 µM (active)
Nc1c(N=Nc2ccc(-c3ccc(N=Nc4cc(S(=O)(=O)O)c5ccccc5c4N)cc3)cc2)cc(S(=O)(=O)O)c2ccccc12 | inactive
CCCCCCCC(=O)O | inactive
CN(C)CCCN1c2ccccc2C(C)(C)c2ccccc21 | 4.26 µM (active)
CC(O)CO (centres undefined) | inactive
CC(=O)Oc1cc(C)c(OC(C)=O)c2ccccc12 | 5.36 µM (active)
CCCCC/C=C\C/C=C\CCCCCCCC(=O)O | inactive
O=S(=O)(O)O | inactive
COC(C(=O)C(O)C(C)O)C1Cc2cc3cc(OC4CC(OC5CC(O)C(O)C(C)O5)C(O)C(C)O4)c(C)c(O)c3c(O)c2C(=O)C1OC1CC(OC2CC(OC3CC(C)(O)C(O)C(C)O3)C(O)C(C)O2)C(O)C(C)O1 (centres undefined) | 0.426 µM (active)
CCCCCCCCCCCC[n+]1ccc2ccccc2c1 | 0.301 µM (active)
O=C(O)c1cc(O)c2c(c1)[O][Bi][O]2 | inactive
CC1=CCC(C(C)(C)O)CC1 (centres undefined) | inactive
C[C@]12CCC(=O)C=C1CC[C@@H]1[C@@H]2[C@@H](O)C[C@@]2(C)[C@H]1CC[C@]2(O)C(=O)COP(=O)(O)O | inactive

The compounds below were run on KB-3-1 (assay: Cytotoxic Profiling of Annotated Libraries Using Quantitative High-Throughput Screening (AID 1296008; on max response: on the % scale 0 is the no-effect control and ±100 the full control effect)). Details: Five cell lines viability, CellTiter-Glo ATP luminescence, 48-72 h; max response: hits give low values.
How it was run: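 Cells exposed to compounds for 48 or 72 hr at 37 degrees Celsius. Viability read as ATP-coupled luminescence with CellTiter-Glo after 10 min at room temperature.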

Compound | max response | Potency
CC1(C)C(C=C(Cl)Cl)C1C(=O)OCc1cccc(Oc2ccccc2)c1 (centres undefined) | -12.6% (inactive) | –
CCCCC(C)(O)C/C=C/[C@H]1[C@H](O)CC(=O)[C@@H]1CCCCCCC(=O)OC (some centres undefined) | 3.19% (inactive) | –
CC(C(=O)O)c1ccc(N2Cc3ccccc3C2=O)cc1 (centres undefined) | -24.5% (inactive) | –
CC1=C(/C=C/C(C)=C/C=C/C(C)=C/C=C/C=C(C)/C=C/C=C(C)/C=C/C2=C(C)CCCC2(C)C)C(C)(C)CCC1 | -7.35% (inactive) | –
O=C1C(=O)c2ncccc2-c2cccnc21 | – | 4.61 µM (active)
O=C(O)CCC(=O)C(=O)O | -11.9% (inactive) | –
CCCCCCCC/C=C\CCCCCCCC(=O)O | 4.43% (inactive) | –
CCOc1ccc2c(c1)C(C)=CC(C)(C)N2 | -2.71% (inactive) | –
CCC(=O)NCCC1CCc2ccc3c(c21)CCO3 (centres undefined) | -7.29% (inactive) | –
IC(I)I | 9.13% (inactive) | –
Cc1c(C)c2c(c(C)c1O)CC[C@@](C)(CCC[C@H](C)CCC[C@H](C)CCCC(C)C)O2 | 4.35% (inactive) and -16.8% (inactive) | –
CCCCC(=O)O[C@]1(C(=O)CO)[C@H](C)C[C@H]2[C@@H]3CCC4=CC(=O)C=C[C@]4(C)[C@@]3(F)[C@@H](O)C[C@@]21C | 32.2% (inactive) | –
O=CCCCC=O | -2.08% (inactive) | –
C=CCSSSCC=C | -7.72% (inactive) | –
CCCCCCCCCCCCCC[n+]1ccc(C)cc1 | – | 18.4 µM (active)
CC(=O)Oc1c(C)cc(OCC(O)CNC(C)C)c(C)c1C (centres undefined) | 4.82% (inactive) | –

Compound | max response | Potency
CO[C@H](C(=O)[C@@H](O)[C@@H](C)O)C1Cc2cc3cc(O[C@H]4C[C@@H](O[C@H]5C[C@@H](O)[C@H](O)[C@@H](C)O5)[C@@H](O)[C@@H](C)O4)c(C)c(O)c3c(O)c2C(=O)[C@H]1O[C@H]1C[C@@H](O[C@H]2C[C@@H](O[C@H]3C[C@](C)(O)[C@H](O)[C@@H](C)O3)[C@H](O)[C@@H](C)O2)[C@H](O)[C@@H](C)O1 (some centres undefined) | – | 1.16 µM (active)
CO[C@H]1C[C@@H]2CC[C@@H](C)[C@@](O)(O2)C(=O)C(=O)N2CCCC[C@H]2C(=O)O[C@H]([C@H](C)C[C@@H]2CC[C@@H](OCCO)[C@H](OC)C2)CC(=O)[C@H](C)/C=C(\C)[C@@H](O)[C@@H](OC)C(=O)[C@H](C)C[C@H](C)/C=C/C=C/C=C/1C | -27.1% (inactive) | –
O=C(Nc1cccc(C(F)(F)F)c1)c1cc(Br)cc(Br)c1O | – | 16.4 µM (active)
Nc1c(N=Nc2ccc(-c3ccc(N=Nc4cc(S(=O)(=O)O)c5ccccc5c4N)cc3)cc2)cc(S(=O)(=O)O)c2ccccc12 | -9% (inactive) | –
CCCCCCCC(=O)O | -16.7% (inactive) | –
CN(C)CCCN1c2ccccc2C(C)(C)c2ccccc21 | -18.4% (inactive) | –
CC(O)CO (centres undefined) | -18.9% (inactive) | –
CC(=O)Oc1cc(C)c(OC(C)=O)c2ccccc12 | 4.15% (inactive) | –
CCCCC/C=C\C/C=C\CCCCCCCC(=O)O | -13.1% (inactive) | –
O=S(=O)(O)O | 5.37% (inactive) | –
COC(C(=O)C(O)C(C)O)C1Cc2cc3cc(OC4CC(OC5CC(O)C(O)C(C)O5)C(O)C(C)O4)c(C)c(O)c3c(O)c2C(=O)C1OC1CC(OC2CC(OC3CC(C)(O)C(O)C(C)O3)C(O)C(C)O2)C(O)C(C)O1 (centres undefined) | – | 1.46 µM (active)
CCCCCCCCCCCC[n+]1ccc2ccccc2c1 | – | 14.6 µM (active)
O=C(O)c1cc(O)c2c(c1)[O][Bi][O]2 | 2% (inactive) | –
CC1=CCC(C(C)(C)O)CC1 (centres undefined) | 6.57% (inactive) | –
C[C@]12CCC(=O)C=C1CC[C@@H]1[C@@H]2[C@@H](O)C[C@@]2(C)[C@H]1CC[C@]2(O)C(=O)COP(=O)(O)O | 13.4% (inactive) | –
